High-throughput results from PubChem.
Rows were chosen to be rich in hits. Some 19% of all compounds tested hit in one or more screens of this group.
HepG2 viability – qHTS for Inhibitors of TGF-b: Cytotox Counterscreen. HepG2 CAGA-GFP viability, ATP luminescence, 18 h. Potency, µM (titrated, usually from 46.1 µM), for the others: top-dose activity change, negative = cytotoxicity, usual class: cytotoxic. hit rate 0.76% among 410,000; further: potency means the concentration at half of the fitted maximal effect
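HepG2 CAGA-GFP cells (1000/well, DMEM with 1% FBS) received compound, then TGF-beta at 500 pg/mL final, and were incubated 18 hours at 37 degrees C. Viability was read by CellTiter-Glo luminescence. Media-only wells were set as complete cell-killing and DMSO as no toxicity.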
TGFb inhibitor – qHTS for Inhibitors of TGF-b | AID 588855, 2011 | HepG2 CAGA-GFP TGF-b/SMAD3 reporter, GFP fluorescence, 18 h; TGF-beta stimulated, 500 pg/mL final | Potency, µM (doses to about 46.1 µM), inactives show top-dose activity, negative = inhibition, actives largely listed as inhibitors | hit rate 1.2% among 410,000; further: potency means the concentration at half of the fitted maximal effect; on the % scale 0 is the no-effect control and ±100 the full control effect; nearly all actives have a fitted effect of over 65% in size
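Per well, imaged GFP fluorescence of HEPG2 CAGA-GFP cells gives the signal; cells get compound, then TGF-beta (500 pg/mL final), 18 h at 37 degrees C; %Activity versus -TGF-beta and +DMSO controls.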
DT40 TDP1 no CPT – qHTS for Inhibitors of human tyrosyl-DNA phosphodiesterase 1 (TDP1): qHTS in cells in absence of CPT. DT40 Tdp1-/- hTDP1 cells, no CPT, ATP luminescence, 48 h. Potency, µM (series often up to 46.2 µM), for the others: at the highest dose activity change, negative = growth inhibition, actives largely listed as inhibitors. hit rate 15% among 420,000; further: potency means the concentration at half of the fitted maximal effect; on the % scale 0 is the no-effect control and ±100 the full control effect; nearly all actives have a fitted effect of over 55% in size
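DT40 Tdp1-/-;hTDP1 cells, no CPT (DMSO vehicle only), 400 cells/well; compounds pin-transferred; ≥48 hr, 37 °C; CellTiter-Glo 30 min RT dark, luminescence read.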
TDP1 inh – qHTS Assay for Inhibitors of Tyrosyl-DNA Phosphodiesterase (TDP1); Potency, µM (top dose mostly 130 µM), without a hit: at the top dose activity change, negative = inhibition, most hits filed as inhibitors; AID 485290, 2010; hit rate 0.28% among 350,000; Tyrosyl-DNA phosphodiesterase 1 (Homo sapiens), Q9NUW8; recombinant TDP1, AlphaScreen DNA substrate cleavage; further: potency means the concentration at half of the fitted maximal effect; on the % scale 0 is the no-effect control and ±100 the full control effect; nearly all actives have a fitted effect of over 40% in size
Target sequence (Q9NUW8 whole entry, looked up): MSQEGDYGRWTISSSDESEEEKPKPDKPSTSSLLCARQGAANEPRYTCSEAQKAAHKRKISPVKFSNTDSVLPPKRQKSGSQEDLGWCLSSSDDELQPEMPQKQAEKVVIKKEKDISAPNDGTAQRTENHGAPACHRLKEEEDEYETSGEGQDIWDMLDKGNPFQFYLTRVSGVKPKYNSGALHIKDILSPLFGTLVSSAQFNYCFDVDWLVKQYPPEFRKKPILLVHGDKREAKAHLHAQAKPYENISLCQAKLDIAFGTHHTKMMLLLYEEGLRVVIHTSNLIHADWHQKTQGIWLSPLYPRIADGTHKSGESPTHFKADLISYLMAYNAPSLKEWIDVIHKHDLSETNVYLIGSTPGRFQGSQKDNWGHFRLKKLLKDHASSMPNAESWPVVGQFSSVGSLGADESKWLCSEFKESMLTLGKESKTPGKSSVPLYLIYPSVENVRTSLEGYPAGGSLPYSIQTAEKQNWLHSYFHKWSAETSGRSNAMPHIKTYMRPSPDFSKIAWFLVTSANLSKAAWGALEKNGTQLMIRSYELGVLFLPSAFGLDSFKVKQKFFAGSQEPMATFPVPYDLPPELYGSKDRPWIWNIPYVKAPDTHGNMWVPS
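Steps: enzyme plus compound, 15 min RT; add biotin/phosphotyrosine-FITC oligonucleotide (15 nM final), react 5 min; add donor/acceptor beads (10 ug/ml final), 10 min; read AlphaScreen. Tdp1 at 1 nM final.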
IL-1B inflam inh – qHTS for Inhibitors of Inflammasome Signaling: IL-1-beta AlphaLISA Primary Screen | THP-1 LPS/ATP IL-1B secretion, AlphaLISA, 16 h; active compounds read low | activity change, % at 57.5 µM | hit rate 4.7% among 360,000 | AID 743279, 2014; in the data active means activity change below about -50%; inconclusive means mostly about -30% to -49%; further: on the % scale 0 is the no-effect control and ±100 the full control effect
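Secreted IL-1B measured by AlphaLISA bead assay after 16 h compound exposure of THP-1 cells; compounds (final up to 57.5 uM) added 1 h before LPS (250 ng/mL) and ATP (1.25 mM) stimulation; lower signal means less secretion.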
TDP1 cell CPT – qHTS for Inhibitors of human tyrosyl-DNA phosphodiesterase 1 (TDP1): qHTS in cells in presence of CPT; chicken DT40 Tdp1-/-;hTDP1 cells + 20 nM CPT, ATP luminescence, 48 h; Potency, µM (doses to about 46.2 µM), for inactives: top-dose activity change, negative = growth inhibition, hits mostly inhibitors; hit rate 12% among 420,000; AID 686979, 2013; further: potency means the concentration at half of the fitted maximal effect; on the % scale 0 is the no-effect control and ±100 the full control effect; nearly all actives have a fitted effect of over 55% in size
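Cell growth measured by CellTiter-Glo luminescence after a minimum 48 h, 37 C compound exposure with 20 nM CPT in Tdp1-knockout DT40 cells stably expressing hTDP1, seeded 400/well; qHTS titration format.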
* marks the source's active call; other numbers are inactive results; i = inactive; ? = inconclusive; . = no result given; [ ] = dose if it differs, or a comment. Unless noted, the call rests on the fitted dose curve; in most records, active means well fitted curve in the direction sought with a large enough effect; inconclusive means small, poorly fitted or top-dose-only effect, or another doubt; inactive means no such curve, though single readings can be large; an effect the other way counts as inactive or inconclusive.

SMILES	HepG2 viability	TGFb inhibitor	DT40 TDP1 no CPT	TDP1 inh	IL-1B inflam inh	TDP1 cell CPT
CCOc1ccc(/C=N/NC(=O)CC(=O)Nc2ccc(Cl)c(Cl)c2)cc1	-24%	-4%	-1%	3%	2	8%
O=C(O)c1cc(S(=O)(=O)NC23CC4CC(CC(C4)C2)C3)ccc1Cl	27%	19%	3%	.	-2	7%
CC(C)CNC(=O)c1nn(Cc2ccccc2)c(=O)c2ccccc12	-1%	1%	-20%	2%	50	?
CC(C)OCCOc1ccc2oc(-c3ccco3)cc(=O)c2c1	-12%	2%	?	.	-66*	-19%
COc1cc(C(=O)N/N=C(\c2ccccc2)c2ccccn2)cc(OC)c1OC	-24%	-4%	2.6µM*	8%	49	2.6µM*
CCOC(=O)c1cc2[nH]c3ccccc3c2[n+](-c2ccc([N+](=O)[O-])cc2)c1N	-11%	?	8.2µM*	3%	-58*	12µM*
CN1CCN(NC(=O)Nc2ccc(Br)cc2Cl)CC1	-22%	0%	-4%	5%[56.1 µM]	-50*	-8%
Cc1ccc2oc(-c3cccc(NC(=O)Cc4cccs4)c3)nc2c1	15%	6%	-9%	2%	15	-12%
CCC(C)NC(=O)CSc1nc2n[nH]c(C)c2c(=N)n1-c1ccc(C)c(Cl)c1 (stereo not given)	-53%	?	1.6µM*	1%	.	3.3µM*
Cc1cc(NC(=O)c2ccc(F)cc2F)n(-c2nc3ccccc3[nH]2)n1	0%	21%	-16%	2%	2	?
Clc1cccc(-c2nc3nc4ccccc4nc3n2Cc2ccccc2)c1	26%	14%	?	7%	-11	?
CCn1nc2cc(C(=O)NCC34CC5CC(CC(C5)C3)C4)ccc2c1OC	4%	32%	?	-6%	0	?
O=C(c1ccc2n[nH]nc2c1)N1CCN(c2ccc(C(F)(F)F)cn2)CC1	4%	3%	?	0%	34	16µM*
CCCN(c1ccc(OCC)cc1)S(=O)(=O)c1ccc2c(c1)NC(=O)CO2	-4%	3%	12%	7%	-21	-12%
COC(=O)c1sc(S(=O)(=O)N2CCN(c3ccccc3F)CC2)c(C(=O)OC)c1C	2%	6%	?	0%	2	15µM*
CC(C)CN(CCCNC(=O)Cn1ncc2c3ccccc3n(C)c2c1=O)CC(C)C	-2%	11%	-17%	5%	.	-3%
C=CCn1c(-c2cccnc2Cl)nc2cc(Cl)c(Cl)cc21	-15%	-3%	?	1%	-2	18µM*
Nc1ccc2c(c1)OCCOCCOCCOCCOCCO2	6%	13%	0%	3%	23	-4%
COc1ccc(-n2cccc2C=O)cc1	-2%	8%	-25%	1%	-5	?
O=C(/C=C/c1ccc(O)cc1)c1cccs1	.	.	24µM*	20%[56.1 µM]	.	24µM*
COc1cccc(CN2C(=O)C(C)Oc3ccccc32)c1 (stereo not given)	-13%	0%	-4%	.	12	-8%
